Data taken from PubChem BioAssay (NCATS).
Results filed as inconclusive are left out. Calls of active or inactive are those of the source. Unless noted, the call rests on the fitted dose curve.

Columns and labels:
[1] = biological target: Glucocorticoid receptor (Homo sapiens) (UniProt P04150); assay: qHTS assay for small molecule agonists of glucocorticoid receptor signaling (AID 588532; active means well fitted curve in the direction sought with a large enough effect in the signal ratio, with a control signal flat; the % refers to the signal ratio;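 further: 100% = dexamethasone at 0.1 µM and 0% = DMSO only wells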); details: HeLa MMTV-bla, beta-lactamase ratio, agonist, 18 h; activation: stronger effect = higher value, percent of dexamethasone control, DMSO zero
In short: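 Quantitative HTS using CellSensor MMTV-bla HeLa cells in charcoal/dextran-treated serum; compounds tested up to 92 uM. After 18 h at 37 C, CCF4 dye reported reporter induction.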

[2] = biological target: Peroxisome proliferator-activated receptor delta (Homo sapiens) (UniProt Q03181); assay: qHTS assay for small molecule agonists of peroxisome proliferator-activated receptor delta signaling (AID 588534);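 further: 0% = DMSO basal wells and 100% = positive control agonist at 10 µM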
In short: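 Agonist-mode beta-lactamase reporter readout (CCF4 dye, 2 h at RT) after 18 h at 37 °C exposure to a titration; Hill-equation fitting gave EC50 and maximal response.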

[3] = biological target: Peroxisome proliferator-activated receptor delta (Homo sapiens) (UniProt Q03181); assay: qHTS assay for small molecule antagonists of peroxisome proliferator-activated receptor delta signaling (AID 588535; active means well fitted inhibition curve with a large enough effect in the signal ratio, with a control signal flat, not every such curve was filed as active; the % refers to the signal ratio)
In short: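 Titrations were run on PPAR-delta-UAS-bla HEK293T cells in charcoal/dextran-stripped serum, incubated 18 h at 37 C. CCF4 fluorescence (460/530 nm) after 2 h RT; Hill equation yields IC50 and maximal response.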

[4] = biological target: Peroxisome proliferator-activated receptor gamma (Homo sapiens) (UniProt P37231); assay: qHTS assay for small molecule agonists of peroxisome proliferator-activated receptor gamma signaling (AID 588536; active means well fitted curve in the direction sought with a large enough effect in the signal ratio, with a control signal flat, not every such curve was filed as active; the % refers to the signal ratio;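 further: 0% = DMSO basal wells and 100% = rosiglitazone at 2 µM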)
In short: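 Using GeneBLAzer HEK293 cells, response was quantified by CCF4 fluorescence and normalized between basal DMSO (0%) and rosiglitazone 2 uM (100%); curves yielded half-maximal stimulation concentration and efficacy.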

[5] = biological target: Vitamin D3 receptor (Homo sapiens) (UniProt P11473); assay: qHTS assay for small molecule antagonists of vitamin D receptor signaling (AID 588541);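 further: receptor activated by calcitriol during compound treatment; series mostly up to about 77 µM; on the % scale 0 is the no-effect control and ±100 the full control effect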
In short: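 Antagonist-mode beta-lactamase reporter assay: HEK293T VDR-UAS-bla cells were exposed to titrated compound alongside 1-alpha,25-dihydroxyvitamin D3 at 3 nM final for 16 h. Values were normalized to the 50 nM agonist control and DMSO basal, with IC50 and efficacy from Hill equation fits.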

[6] = biological target: Vitamin D3 receptor (Homo sapiens) (UniProt P11473); assay: qHTS assay for small molecule agonists of vitamin D receptor signaling (AID 588543);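 further: 0% = DMSO basal and 100% = reference agonist control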
In short: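 Measured: β-lactamase reporter activity (CCF4, 405 nm excitation, 460/530 nm emission) in HEK293T VDR-UAS-bla cells after 16 h compound exposure at 37 °C. Normalization against 50 nM 1α,25-dihydroxyvitamin D3 and DMSO; Hill-fit EC50.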

[7] = biological target: Retinoic acid receptor RXR-alpha (Homo sapiens) (UniProt P19793); assay: qHTS assay for small molecule agonists of retinoid X receptor alpha signaling (AID 588544);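 further: 0% = DMSO basal wells and 100% = reference agonist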
[8] = biological target: Thyroid hormone receptor beta (Homo sapiens) (UniProt P10828); assay: qHTS assay for small molecule agonists of thyroid hormone receptor beta signaling (AID 588545)
In short: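 In this cell-based screen, titrated compounds act on HEK 293 cells held in medium with 2% charcoal/dextran FBS, NEAA and pyruvate for 18 hrs at 37 C. Responses are expressed relative to T3 (10 nM) as 100% and basal DMSO as 0%.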

[9] = qHTS assay for small molecule antagonists of retinoid X receptor alpha signaling (AID 588546; active means well fitted inhibition curve with a large enough effect in the signal ratio, with a control signal flat, not every such curve was filed as active; the % refers to the signal ratio;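 further: cells stimulated with 9-cis-retinoic acid as agonist; on the % scale 0 is the no-effect control and ±100 the full control effect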); details: HEK293T RXRa-UAS-bla, beta-lactamase ratio, antagonist mode; measured here: W530 green channel, cytotoxicity proxy
In short: (§1)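 Beta-lactamase reporter inhibition, read as CCF4 fluorescence ratio (ex 405, em 460/530 nm) after 2 h at RT. HEK293T UAS-bla cells, 2500/well, were stimulated with 9-cis-RA at 500 or 100 nM final alongside test compound for 18 h at 37 C.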

[10] = biological target: Retinoic acid receptor RXR-alpha (Homo sapiens) (UniProt P19793); assay: as above; details: HEK293T RXRa-UAS-bla, beta-lactamase ratio, antagonist mode
In short: as §1

[11] = qHTS assay for small molecule activators of the p53 signaling pathway (AID 651743; active means well fitted activation curve with a large enough effect in the signal ratio, not every such curve was filed as active; the % refers to the signal ratio; further: series mostly up to about 92 µM; % of control where 0% means no effect); details: HCT-116 p53RE-bla, beta-lactamase FRET ratio, 16 h; activation: stronger effect = higher value
In short: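 After 16 hours compound treatment at 37 C, HCT-116 cells stably expressing p53RE-driven beta-lactamase were loaded with LiveBLAzer B/G FRET substrate for 2 hours at room temperature. Fluorescence intensity served as the p53 activation read-out.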

[12] = qHTS assay for small molecule activators of the nuclear factor-kappa B (NF-kB) signaling pathway (AID 651749; active means well fitted activation curve with a large enough effect in the signal ratio; the % refers to the signal ratio; further: series mostly up to about 77 µM; % of control where 0% means no effect); details: NF-kB-bla ME-180 cells, beta-lactamase FRET ratio, 16 h; activation: stronger effect = higher value
In short: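 Activation measured after 16 hr compound treatment at 37C, 5% CO2, of 2,000 ME-180 cells/well stably expressing an NF-kB response element–driven beta-lactamase reporter, via FRET-disruption fluorescence.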

[13] = qHTS assay for environmental chemicals that activate the Aryl hydrocarbon Receptor (AhR) signaling pathway (AID 651777; active means well fitted curve in the direction sought with a large enough effect; an effect the other way counts as inactive or inconclusive; further: % of control where 0% means no effect; nearly all actives have a fitted effect of over 15% in size); details: 1A2-DRE human hepatoma cells, luciferase, 24 h; activation: stronger effect = higher value
In short: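 Human hepatoma 1A2-DRE cells, stably carrying a dioxin response element and CYP1A2 promoter driving luciferase, were exposed to compounds for 24 hr at 37 C and 5% CO2. Luciferase signal was then read after 30 min One-Glo at room temperature.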

[14] = biological target: Peroxisome proliferator-activated receptor alpha (Homo sapiens) (UniProt Q07869); assay: qHTS assay for small molecule agonists of the peroxisome proliferator-activated receptor alpha (PPARalpha) signaling pathway (AID 651778; active means well fitted curve in the direction sought with a large enough effect; an effect the other way counts as inactive or inconclusive; further: % of control where 0% means no effect); details: PathHunter PPARalpha complementation, chemiluminescence, 6 h; max response: stronger effect = higher value
In short: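 Chemiluminescence from complemented enzyme reported PPARalpha activation in cells after 6 hr of compound treatment at 37 C. The detection reagent was incubated for 60 min at room temperature, and compounds were scored as agonists.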

[15] = qHTS assay for small molecule agonists of the antioxidant response element (ARE) signaling pathway measured by Nrf2-dependant transcriptional activity (AID 720636; active means well fitted curve in the direction sought with a large enough effect in the repeat runs; an effect the other way counts as inactive or inconclusive; further: % of control where 0% means no effect)
In short: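 ARE-luc HepG2 cells carrying an Nrf2-responsive luciferase reporter were plated in medium with 1% dialyzed FBS, left 6 hr at 37 C to attach, then exposed to compound for 16 hr. Luciferase luminescence was read after ONE-Glo addition.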

[16] = qHTS assay for small molecule agonists of the antioxidant response element (ARE) signaling pathway measured by Nrf2-dependant transcriptional activity - cell viability counter screen (AID 720653; active means well fitted curve in the direction sought with a large enough effect in the repeat runs; an effect the other way counts as inactive or inconclusive; further: on the % scale 0 is the no-effect control and ±100 the full control effect); details: ARE-bla HepG2 viability, CellTiter-Glo ATP luminescence, 16 h; max response: stronger effect = lower value
In short: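 Cytotoxicity counter screen: intracellular ATP quantified by CellTiter-Glo luminescence in the same ARE-bla HepG2 plates, after 16 h compound exposure and a 2 h beta-lactamase substrate step.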

[17] = qHTS assay for cell viability of HEK293 cells (AID 743288; active means well fitted curve in the direction sought with a large enough effect; an effect the other way counts as inactive or inconclusive; further: on the % scale 0 is the no-effect control and ±100 the full control effect; nearly all actives have a fitted effect of over 50% in size); details: ATP luminescence (CellTiter-Glo), 18 h; max response: stronger effect = lower value
In short: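 HEK293, 18 h, 37 C, ATP luminescence. Cells at 2,000/well were allowed at least 5 h to settle before dosing; CellTiter-Glo developed 30 min at RT.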

[18] = qHTS assay for cell viability of the p53RE-bla HCT-116 cell line (AID 743292; active means well fitted curve in the direction sought with a large enough effect; an effect the other way counts as inactive or inconclusive; further: on the % scale 0 is the no-effect control and ±100 the full control effect; nearly all actives have a fitted effect of over 55% in size)
In short: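 CellSensor p53RE-bla HCT-116 cells, 4,000/well, preincubated 5 h at 37 C, then exposed to compounds in DMSO for 16 h at 37 C. Viability read as CellTiter-Glo luminescence (intracellular ATP) after 30 min at room temperature.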

[19] = biological target: Nuclear receptor subfamily 1 group I member 2 (Rattus norvegicus) (UniProt Q9R1A7); assay: qHTS assay for small molecule activators of the rat pregnane X receptor (rPXR) signaling pathway (AID 651751; call rule not given here; further: 0% is about no effect); details: rPXR reporter cells, luciferase (One-Glo), 24 h
[20] = biological target: Estrogen receptor (Homo sapiens) (UniProt P03372); assay: qHTS assay for small molecule agonists of estrogen receptor alpha signaling (AID 588514);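 further: 0% = vehicle only and 100% = reference agonist; nearly all actives have a fitted effect of over 70% in size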
In short: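 EC50 and efficacy came from Hill fits of beta-lactamase reporter signal (CCF4 dye, 2 h at room temperature) scaled between DMSO and 20 nM 17-beta-estradiol. Agonist mode: HEK293 ER-alpha-UAS-bla cells in charcoal/dextran-stripped serum medium, 18 h compound exposure at 37 C.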

Sequence of Thyroid hormone receptor beta (Homo sapiens) (P10828 whole entry, looked up): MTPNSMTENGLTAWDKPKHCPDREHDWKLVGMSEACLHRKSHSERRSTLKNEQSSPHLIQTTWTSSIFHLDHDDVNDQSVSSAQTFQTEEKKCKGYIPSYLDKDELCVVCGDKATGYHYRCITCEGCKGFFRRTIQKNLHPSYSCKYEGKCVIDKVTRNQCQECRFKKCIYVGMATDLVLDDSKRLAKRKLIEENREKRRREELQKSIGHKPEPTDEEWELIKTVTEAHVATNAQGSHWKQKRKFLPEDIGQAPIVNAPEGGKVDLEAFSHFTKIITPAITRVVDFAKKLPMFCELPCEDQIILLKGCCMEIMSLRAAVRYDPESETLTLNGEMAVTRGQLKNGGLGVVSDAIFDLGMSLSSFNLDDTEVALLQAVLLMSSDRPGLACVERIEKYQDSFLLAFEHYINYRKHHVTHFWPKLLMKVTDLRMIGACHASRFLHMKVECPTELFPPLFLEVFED
Sequence of Peroxisome proliferator-activated receptor delta (Homo sapiens) (Q03181 whole entry, looked up): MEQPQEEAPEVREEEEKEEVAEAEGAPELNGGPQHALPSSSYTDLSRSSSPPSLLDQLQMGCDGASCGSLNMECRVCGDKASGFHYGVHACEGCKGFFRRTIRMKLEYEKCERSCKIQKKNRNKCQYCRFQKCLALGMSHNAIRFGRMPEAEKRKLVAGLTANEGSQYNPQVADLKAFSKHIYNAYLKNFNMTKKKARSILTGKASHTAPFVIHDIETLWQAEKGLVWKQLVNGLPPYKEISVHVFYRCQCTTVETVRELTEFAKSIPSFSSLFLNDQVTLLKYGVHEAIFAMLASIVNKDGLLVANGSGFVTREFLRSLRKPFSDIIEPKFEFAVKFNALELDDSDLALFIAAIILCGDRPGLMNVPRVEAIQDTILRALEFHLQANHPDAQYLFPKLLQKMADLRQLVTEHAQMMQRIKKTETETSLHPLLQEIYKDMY
Sequence of Peroxisome proliferator-activated receptor gamma (Homo sapiens) (P37231 whole entry, looked up): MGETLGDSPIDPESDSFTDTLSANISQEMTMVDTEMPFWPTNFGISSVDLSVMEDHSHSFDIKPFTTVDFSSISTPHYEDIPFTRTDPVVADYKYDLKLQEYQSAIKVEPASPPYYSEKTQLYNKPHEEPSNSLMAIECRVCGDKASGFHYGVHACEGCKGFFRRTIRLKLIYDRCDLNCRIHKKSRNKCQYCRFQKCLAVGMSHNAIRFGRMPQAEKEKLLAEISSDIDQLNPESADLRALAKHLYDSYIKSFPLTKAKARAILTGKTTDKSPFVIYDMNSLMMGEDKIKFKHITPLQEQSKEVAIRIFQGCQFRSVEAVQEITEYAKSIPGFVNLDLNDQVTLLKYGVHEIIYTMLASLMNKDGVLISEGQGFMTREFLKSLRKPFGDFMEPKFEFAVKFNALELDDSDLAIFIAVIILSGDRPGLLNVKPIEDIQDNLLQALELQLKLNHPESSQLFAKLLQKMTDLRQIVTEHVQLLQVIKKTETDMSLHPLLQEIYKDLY
Sequence of Estrogen receptor (Homo sapiens) (P03372 whole entry, looked up): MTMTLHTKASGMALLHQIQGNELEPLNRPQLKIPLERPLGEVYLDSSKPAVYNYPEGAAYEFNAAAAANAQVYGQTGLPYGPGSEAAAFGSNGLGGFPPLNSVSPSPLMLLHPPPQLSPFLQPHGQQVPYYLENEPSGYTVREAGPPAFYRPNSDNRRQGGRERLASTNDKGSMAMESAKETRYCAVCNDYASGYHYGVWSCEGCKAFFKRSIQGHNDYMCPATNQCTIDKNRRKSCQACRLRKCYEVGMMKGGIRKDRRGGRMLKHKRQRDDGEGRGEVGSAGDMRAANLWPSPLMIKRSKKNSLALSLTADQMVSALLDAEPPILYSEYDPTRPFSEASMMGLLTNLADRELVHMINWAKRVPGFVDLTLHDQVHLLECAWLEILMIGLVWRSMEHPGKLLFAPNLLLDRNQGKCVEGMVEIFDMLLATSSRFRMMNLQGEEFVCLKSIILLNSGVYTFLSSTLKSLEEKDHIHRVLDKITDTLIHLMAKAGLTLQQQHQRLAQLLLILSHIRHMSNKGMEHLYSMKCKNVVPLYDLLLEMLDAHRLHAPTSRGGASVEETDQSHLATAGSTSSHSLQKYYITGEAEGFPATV
Sequence of Peroxisome proliferator-activated receptor alpha (Homo sapiens) (Q07869 whole entry, looked up): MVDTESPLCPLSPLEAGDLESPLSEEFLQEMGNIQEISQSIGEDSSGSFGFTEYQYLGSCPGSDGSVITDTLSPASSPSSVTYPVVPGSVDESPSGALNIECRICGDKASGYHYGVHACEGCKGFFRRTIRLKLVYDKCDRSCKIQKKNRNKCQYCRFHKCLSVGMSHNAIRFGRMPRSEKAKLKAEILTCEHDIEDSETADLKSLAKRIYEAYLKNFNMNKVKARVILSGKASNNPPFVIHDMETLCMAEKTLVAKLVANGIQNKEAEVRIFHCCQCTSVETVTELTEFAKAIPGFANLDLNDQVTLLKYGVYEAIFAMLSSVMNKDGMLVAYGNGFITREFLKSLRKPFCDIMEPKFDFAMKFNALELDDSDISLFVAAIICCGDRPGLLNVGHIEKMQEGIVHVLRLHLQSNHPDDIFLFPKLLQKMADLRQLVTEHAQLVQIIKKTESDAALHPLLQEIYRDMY
Sequence of Vitamin D3 receptor (Homo sapiens) (P11473 whole entry, looked up): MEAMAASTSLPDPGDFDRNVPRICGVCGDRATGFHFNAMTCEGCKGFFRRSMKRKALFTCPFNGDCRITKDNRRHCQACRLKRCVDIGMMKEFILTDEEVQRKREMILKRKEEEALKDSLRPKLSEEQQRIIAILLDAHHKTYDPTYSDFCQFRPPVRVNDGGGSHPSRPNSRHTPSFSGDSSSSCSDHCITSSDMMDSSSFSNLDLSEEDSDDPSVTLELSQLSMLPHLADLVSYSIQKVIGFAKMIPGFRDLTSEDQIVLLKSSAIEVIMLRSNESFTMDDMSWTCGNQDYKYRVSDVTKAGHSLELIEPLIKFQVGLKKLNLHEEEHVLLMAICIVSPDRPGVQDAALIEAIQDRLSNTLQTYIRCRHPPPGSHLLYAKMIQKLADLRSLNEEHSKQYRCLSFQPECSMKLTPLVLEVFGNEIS
Sequence of Glucocorticoid receptor (Homo sapiens) (P04150 whole entry, looked up): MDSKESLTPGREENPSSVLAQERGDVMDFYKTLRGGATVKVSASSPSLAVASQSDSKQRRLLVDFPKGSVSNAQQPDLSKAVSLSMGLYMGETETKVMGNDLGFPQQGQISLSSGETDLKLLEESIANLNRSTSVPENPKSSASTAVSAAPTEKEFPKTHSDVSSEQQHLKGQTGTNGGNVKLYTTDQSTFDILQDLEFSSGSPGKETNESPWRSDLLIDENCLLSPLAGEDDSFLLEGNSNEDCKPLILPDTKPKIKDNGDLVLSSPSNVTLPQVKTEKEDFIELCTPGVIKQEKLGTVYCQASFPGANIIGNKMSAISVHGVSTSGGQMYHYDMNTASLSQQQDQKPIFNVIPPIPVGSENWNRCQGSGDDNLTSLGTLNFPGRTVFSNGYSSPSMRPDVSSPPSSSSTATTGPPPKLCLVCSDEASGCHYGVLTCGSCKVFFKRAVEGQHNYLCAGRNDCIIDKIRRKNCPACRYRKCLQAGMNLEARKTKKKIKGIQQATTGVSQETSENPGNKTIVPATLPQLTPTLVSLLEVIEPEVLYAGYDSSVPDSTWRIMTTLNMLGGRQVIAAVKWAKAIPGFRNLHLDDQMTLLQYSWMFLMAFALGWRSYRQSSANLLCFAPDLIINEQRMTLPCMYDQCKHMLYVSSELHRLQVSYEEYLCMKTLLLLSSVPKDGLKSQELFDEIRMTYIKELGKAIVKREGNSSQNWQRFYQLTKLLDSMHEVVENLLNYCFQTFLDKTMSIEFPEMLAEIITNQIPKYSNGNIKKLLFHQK
Sequence of Retinoic acid receptor RXR-alpha (Homo sapiens) (P19793 whole entry, looked up): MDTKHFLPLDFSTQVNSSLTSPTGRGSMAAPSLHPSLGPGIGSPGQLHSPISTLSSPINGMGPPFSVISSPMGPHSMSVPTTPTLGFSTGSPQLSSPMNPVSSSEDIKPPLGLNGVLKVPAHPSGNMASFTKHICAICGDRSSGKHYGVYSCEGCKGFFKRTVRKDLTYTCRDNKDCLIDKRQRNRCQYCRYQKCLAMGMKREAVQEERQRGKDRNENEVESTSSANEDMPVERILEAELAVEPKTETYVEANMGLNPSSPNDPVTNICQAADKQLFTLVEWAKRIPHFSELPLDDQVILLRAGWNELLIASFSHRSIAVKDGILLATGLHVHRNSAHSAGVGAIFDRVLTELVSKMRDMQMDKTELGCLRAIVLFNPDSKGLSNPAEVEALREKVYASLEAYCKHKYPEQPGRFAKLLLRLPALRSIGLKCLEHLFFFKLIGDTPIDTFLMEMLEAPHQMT
Sequence of Nuclear receptor subfamily 1 group I member 2 (Rattus norvegicus) (Q9R1A7 whole entry, looked up): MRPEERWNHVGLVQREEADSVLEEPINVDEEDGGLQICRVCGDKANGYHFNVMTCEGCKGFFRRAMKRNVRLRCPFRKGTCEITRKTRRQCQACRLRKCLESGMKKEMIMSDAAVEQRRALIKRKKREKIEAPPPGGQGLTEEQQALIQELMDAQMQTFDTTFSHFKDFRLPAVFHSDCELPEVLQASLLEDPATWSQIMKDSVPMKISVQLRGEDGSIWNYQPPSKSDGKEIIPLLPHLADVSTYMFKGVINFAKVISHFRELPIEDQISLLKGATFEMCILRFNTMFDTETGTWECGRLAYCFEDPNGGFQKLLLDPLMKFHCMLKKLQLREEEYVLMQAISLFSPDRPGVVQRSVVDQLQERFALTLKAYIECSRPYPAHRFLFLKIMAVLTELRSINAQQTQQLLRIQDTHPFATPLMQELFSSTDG

CCC/C(=N\OCC)C1=C(O)CC(CC(C)SCC)CC1=O (stereo not drawn)
inactive: activation [1] -6.86% | outcome [2] | Potency [3] | Potency [4] | Potency [5] | outcome [6] | Potency [7] | Potency [8] | max response [10] -23% | activation [11] -6.84% | activation [12] 0.879% | activation [13] 1.24% | max response [14] 0.062% | Potency [15] | max response [16] -2.32% | max response [17] -13.8% | Potency [18] | max response [19] 0.0341%
-1.11%: max response [9]

O=P(O)(O)CN(CP(=O)(O)O)CP(=O)(O)O
-13.3%: max response [9]
inactive: activation [1] 4.25% | outcome [2] | Potency [3] | Potency [4] | Potency [5] | outcome [6] | Potency [8] | max response [10] -32% | activation [11] -5.96% | activation [12] 0.3% | activation [13] 0.682% | max response [16] -0.727% | max response [17] -8.91% | Potency [18] | max response [19] -1.66%

CCOP(=S)(OCC)SCCl
inactive: Potency [20] | activation [1] 12.1% | Potency [4] | Potency [5] | activation [11] 0.473% | activation [12] -1.72% | activation [13] 0.0178% | max response [14] -3.54% | Potency [15] | max response [16] -13.5% | max response [17] -19.2% | Potency [18] | max response [19] -4.02%

CCOP(=O)(OCC)Oc1ccc2c(C)c(Cl)c(=O)oc2c1
inactive: Potency [20] | activation [1] -3.39% | outcome [2] | Potency [3] | Potency [5] | Potency [7] | max response [10] -0.0168% | activation [11] 2.64% | activation [12] 0.977% | activation [13] 0.485% | max response [14] -3.26% | Potency [15] | max response [16] -2.45% | max response [17] -8.63% | Potency [18] | max response [19] 12.3%
-10.4%: max response [9]

CCSCc1ccccc1OC(=O)NC
inactive: activation [1] 1.02% | outcome [2] | Potency [4] | outcome [6] | Potency [7] | Potency [8] | max response [10] -13% | activation [11] 3.49% | activation [13] 0.553% | max response [14] -0.372% | Potency [15] | max response [16] -3.42% | max response [17] -9.67% | Potency [18] | max response [19] 0.0425%
-7.11%: max response [9]

CC(C)CCCCCCOC(=O)c1ccccc1C(=O)OCCCCCCC(C)C
inactive: Potency [20] | activation [1] 9.1% | outcome [2] | Potency [3] | Potency [5] | outcome [6] | Potency [7] | max response [10] -4.29% | activation [11] 0.433% | activation [12] 2.38% | activation [13] 1.61% | max response [14] -1.61% | max response [16] 0.428% | max response [17] -8.54% | Potency [18] | max response [19] 5.38%
-8.76%: max response [9]
